The panel holds about 83,000 compounds, 20% with a hit somewhere; the sample as a whole holds those more often.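 How to read the values: 0–100, growth inhibition (40 = 60% inhibited); 0, no net growth; -100 to 0, cell death (-40 = 40% of starting cells died; -100 = all dead).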 Calls of active or inactive are those of the source. The calls were made as follows: active = growth percent below 10; inactive = the rest.
system: A498 renal; assay: NCI-60 one-dose screen, 48 h (100 = growth as untreated, 0 = no growth, -100 = all killed); conditions: 10 µM unless noted

Row | Structure (SMILES) | growth
1 | CCCCCCCC/C=C\CCCCCCCCOc1ccccc1CCOP(=O)(O)OCC[N+](C)(C)C | 82.7% (inactive)
2 | CCN1C(=S)N(CC)C2Nn3c(s/c(=C4\C(=O)N(C)c5ccccc54)c3=O)=NC21 (configuration not stated) | -8.5% (active)
3 | O=C(CNC(=O)c1cccc2ccccc12)Nc1ccccc1Oc1ccccc1 | -14.9% (active)
4 | CN(C)C/C=C/C(=O)Nc1cc2c(Nc3ccc(F)c(Cl)c3F)ncnc2cc1OCCOC(F)F | -47.7% (active)
5 | CCN1C(=O)/C(=c2\sc3n(c2=O)C2C(NN=3)N(CC)C(=S)N2CC)c2ccccc21 (configuration not stated) | 91.5% (inactive)
6 | ClC1=C(Cl)C(Cl)=C(Cl)C1=Cc1ccc(Cl)cc1Cl | -89.6% (active)
7 | CC(C)CCC[C@@H](C)[C@H]1CC[C@H]2[C@@H]3CC[C@H]4C/C(=N/O)CC[C@]4(C)[C@H]3CC[C@]12C | 98.5% (inactive)
8 | COc1ccc(/C=c2\sc3n(c2=O)C2C(NN=3)N(C)C(=O)N2C)cc1 (configuration not stated) | -21.3% (active)
9 | COc1ccc(OC)c(/C=C2\Oc3cc(OCCN4CCCC4)ccc3C2=O)c1 | 78.2% (inactive)
10 | CCCCCC/C=C\CCCCCCCCOc1ccc(CCOP(=O)(O)OCC[N+](C)(C)C)cc1 | 95.6% (inactive)
11 | CCN1C(=O)N(CC)C2C1NN=c1s/c(=C3\C(=O)N(C4CCCC4)c4ccccc43)c(=O)n12 (configuration not stated) | -25.9% (active)
12 | CN(C)c1nc(N)c(N=O)c(N)n1 | 76.1% (inactive)
13 | C/C(=N\NC(=O)CC#N)c1cc2cc(Cl)ccc2o1 | 111% (inactive)
14 | COc1cc(C2CC(c3c(C)[n+]([O-])c4ccccc4[n+]3[O-])=NN2)cc(OC)c1OC (configuration not stated) | 97.5% (inactive)
15 | COc1ccc(NC(=S)/N=c2\oc3c(OC)cccc3cc2-c2cc3ccccc3[nH]2)cc1 | 87.9% (inactive)
16 | COc1cc(/C=C/C(=O)c2ccccc2O)ccc1OCCCOc1cc2c(cc1OC)C(=O)N1CCC[C@H]1C=N2 | -68.4% (active)
17 | O=C1CCC/C=C\C[C@H]2C=CC(=O)/C2=C/C[C@H](C/C=C\CC(F)(F)F)O1 | -75.2% (active)
18 | CC(C)(C)c1cc(-c2nc3ccc(N4CCN(CCO)CC4)cc3[nH]2)cc(C(C)(C)C)c1O | 86.1% (inactive)
19 | C=C1C(=O)O[C@H]2[C@H]1CC/C(Cn1cc(-c3ccsc3)nn1)=C\CC[C@@]1(C)O[C@@H]21 | -4.99% (active)

Row | Structure (SMILES) | growth
20 | C#CCN1C(=O)/C(=c2\sc3n(c2=O)C2C(NN=3)N(CC)C(=O)N2CC)c2ccccc21 (configuration not stated) | -33.8% (active)
21 | COc1cccc2cc(-c3cc4ccccc4[nH]3)/c(=N/C(=S)Nc3ccccc3)oc12 | 92.4% (inactive)
22 | Cc1ccc(S(=O)(=O)OCC(=O)Nc2ccc(C(=O)O)c(O)c2)cc1 | 99.3% (inactive)
23 | CCCCCCCCCN1C(=O)/C(=c2\sc3n(c2=O)C2C(NN=3)N(CC)C(=O)N2CC)c2ccccc21 (configuration not stated) | 18.8% (inactive)
24 | Cc1oc2nc[nH]c(=O)c2c1C(=O)/C=C/c1ccc(Cl)cc1Cl | 94.3% (inactive)
25 | C#CCN1C(=O)/C(=c2\sc3n(c2=O)NC2C(N=3)N(CC)C(=O)N2CC)c2ccccc21 (configuration not stated) | 36.8% (inactive)
26 | CCN(Cc1ccc(CN(CC)C(=O)C(Cl)(Cl)Cl)cc1)C(=O)C(Cl)(Cl)Cl | 82.6% (inactive)
27 | COc1cc(C(=O)N2CCN(C(=O)c3ccco3)CC2)c(N)cc1OCc1ccccc1 | 105% (inactive)
28 | CCN1C(=O)N(CC)C2Nn3c(s/c(=C\c4cccc(F)c4)c3=O)=NC21 (configuration not stated) | 46.1% (inactive)
29 | COc1ccc(NC(=O)/N=c2\oc3c(OC)cccc3cc2-c2cc3ccccc3[nH]2)cc1 | 75% (inactive)
30 | O=c1[nH]c(CN2CCN(c3ccccc3F)CC2)nc2sc3c(c12)CCC3 | 93% (inactive)
31 | O=C(CSc1nc(-c2ccc(Cl)cc2)cn1-c1ccc(Cl)cc1)c1ccc(Br)cc1 | 93.8% (inactive)
32 | CCCCNc1nnc(-c2cc(-c3cc4ccccc4o3)nn2-c2ccccc2)o1 | 86.5% (inactive)
33 | COc1cc2oc(-c3cccc(NC(=O)Nc4ccc5c(c4)OCO5)c3)cc(=O)c2c(OC)c1OC | 77.1% (inactive)
34 | CCN1C(=O)N(CC)C2Nn3c(s/c(=C4\C(=O)N(C5CCCC5)c5ccccc54)c3=O)=NC21 (configuration not stated) | 30.8% (inactive)
35 | NC(N)=NC(N)=Nc1ccccc1-c1ccccc1 | 113% (inactive)
36 | CCN1C(=O)N(CC)C2C1NN=c1s/c(=C\c3ccccn3)c(=O)n12 (configuration not stated) | -29.2% (active)
37 | C/C1=C\CCC2(C)OC2CC2CCC(C)(O)C(CC1)C2(C)C (configuration not stated) | 106% (inactive)

Reference: PubChem BioAssay (NCI)
